Compounds with a hit are over-represented: about 12% of the library has one in this group of screens.
Pf growth 48h = P. falciparum growth inhibition at 48 hours (one generation). P. falciparum luciferase growth in erythrocytes, 48 h. Potency, µM (highest dose often 28.7 µM), without a hit: top-dose activity change, negative = inhibition, usual class: inhibitors. actives 5.9% (n = 310,000); further: on the % scale 0 is the no-effect control and ±100 the full control effect
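Here the parasites carry a stable luciferase gene and grow inside erythrocytes in Albumax-based RPMI medium with compound for one erythrocytic cycle. Activity is scored as loss of luminescent signal.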
Pf growth 96h = inhibits malaria parasite growth, 96 h. P. falciparum luciferase reporter growth, 96 h. actives 6.9% (n = 320,000). Potency, µM (series often up to 28.7 µM), inactives show at the top dose activity change, negative = inhibition, most hits filed as inhibitors; further: on the % scale 0 is the no-effect control and ±100 the full control effect
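Plates of compound plus infected erythrocytes (2% hematocrit, 0.05% parasitemia final) incubate 96 hours, 37 C, 5% CO2. Detection reagent added; reduced luminescence from the parasites' luciferase reporter flags inhibition.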
Sm TGR block = S. mansoni TGR enzyme inhibition. Q962Y6. purified TGR, DTNB reduction, TNB absorbance 405 nm. Potency, µM (series often up to 114 µM), for the others: top-dose activity change, negative = inhibition, hits mostly inhibitors. actives 3% (n = 360,000). AID 485364; further: on the % scale 0 is the no-effect control and ±100 the full control effect; nearly all actives have a fitted effect of over 60% in size
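First, TGR (20 nM dispensed) and NADPH were mixed with compound. Second, a 15 min room-temperature incubation followed. Third, further NADPH and then DTNB were added to start the reaction. Finally, TNB absorbance was monitored kinetically.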
AmpC inh detg = blocks E. coli AmpC beta-lactamase in detergent assay. actives 0.041% (n = 370,000). P00811. AmpC hydrolysis of nitrocefin, absorbance 480 nm, 0.01% Triton. Potency, µM (top dose mostly 114 µM), for the others: top-dose activity change, negative = inhibition, most hits filed as inhibitors;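 further: 0% = no-compound wells and -100% = no-enzyme wells; nearly all actives have a fitted effect of over 25% in size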
Target sequence (P00811 whole entry, looked up): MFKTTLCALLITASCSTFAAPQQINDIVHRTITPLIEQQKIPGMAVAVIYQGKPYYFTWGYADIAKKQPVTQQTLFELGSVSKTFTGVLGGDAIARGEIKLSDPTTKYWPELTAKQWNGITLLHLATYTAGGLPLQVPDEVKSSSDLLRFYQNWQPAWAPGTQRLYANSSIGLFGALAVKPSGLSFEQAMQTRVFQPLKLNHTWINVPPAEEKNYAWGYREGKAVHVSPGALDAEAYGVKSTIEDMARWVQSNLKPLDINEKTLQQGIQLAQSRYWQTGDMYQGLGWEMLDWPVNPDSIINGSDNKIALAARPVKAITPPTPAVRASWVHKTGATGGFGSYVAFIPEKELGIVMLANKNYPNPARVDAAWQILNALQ
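20 mM phosphate pH 7.0 + 0.01% (detergent screen) or 0.0001% Triton X-100; 5.3 nM AmpC reagent; cpd preinc 15 min RT; nitrocefin (800 uM stock) to start; A480 q20 s × 4 min; Activity was normalised to no-enzyme and no-compound control wells.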
AmpC no deterg = blocks E. coli AmpC beta-lactamase in detergent-free assay | Potency, µM (titrated, usually from 57.1 µM), inactives show at the top dose activity change, negative = inhibition, hits mostly inhibitors | AmpC nitrocefin hydrolysis, absorbance 480 nm, 0.0001% Triton | actives 0.52% (n = 330,000);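 further: plate controls were no compound for no effect and no enzyme for full effect; nearly all actives have a fitted effect of over 20% in size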
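20 mM phosphate pH 7.0 + 0.01% (detergent screen) or 0.0001% Triton X-100; 5.3 nM AmpC reagent; cpd preinc 15 min RT; nitrocefin (800 uM stock) to start; A480 q20 s × 4 min; Activity was normalised to no-enzyme and no-compound control wells.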
SARS PLpro yeast = inhibitors of SARS-CoV papain-like protease in yeast; Potency, µM (highest dose often 32.9 µM), for inactives: at the top dose activity, positive = growth rescue, actives largely listed as activators; S. cerevisiae expressing SARS-CoV PLpro, growth rescue; AID 485353; actives 0.19% (n = 330,000); calls by dose curve; further: 0% is about no effect; nearly all actives have a fitted effect of over 55% in size
Numbers without * were called inactive; ? = inconclusive; · = no result shown; [ ] = another dose, or the depositor's remark. Unless noted, the call rests on the fitted dose curve; in most records, active means well fitted curve in the direction sought with a large enough effect; inconclusive means small, poorly fitted or top-dose-only effect, or another doubt; inactive means no such curve, though single readings can be large; an effect the other way counts as inactive or inconclusive. Potency means the concentration at half of the fitted maximal effect.

SMILES | Pf growth 48h | Pf growth 96h | Sm TGR block | AmpC inh detg | AmpC no deterg | SARS PLpro yeast
CCn1c(SCc2ccc(C)cc2)nnc1C1CCN(S(=O)(=O)c2ccc(OC)cc2)CC1 | 12µM* | 4.1µM* | 0% | -18% | 62% | 2%
CCOC(=O)C1CCCN(C(=O)c2ccc3c(c2)OCO3)C1 (stereo not drawn) | -15% | · | 2% | ? | -6% | -1%
CCOC(=O)c1c([N+](=O)[O-])c(C)[nH]c(=O)c1C#N | 73% | -9% | 1% | -15% | -46% | 0%
CCOC(=O)C1CCCN(Cc2ccc(OCc3ccccc3)c(OC)c2)C1 (stereo not drawn) | -48% | 13µM* | -19% | ? | 64% | 6%
COc1ccc(NC(=S)NC(NC(C)=O)C(Cl)(Cl)Cl)c([N+](=O)[O-])c1 (stereo not drawn) | 14% | ? | -19% | -7% | -25% | 4%
O=C(NCCN1CCOCC1)c1ccc2c(c1)N(Cc1ccccc1F)C(=O)c1ccccc1S2 | ? | ? | 1% | 5% | 204% | 0%
NNC(=O)CCC(=O)Nc1ccccc1 | -4% | 0% | 15% | ? | -30% | -1%
COc1ccc2ccc3c(c2c1)N=CC1(O3)N(C)c2ccccc2C1(C)C (stereo not drawn) | -9% | ? | 22µM* | ? | -42% | -96%
O=c1ccc2cc3c4c(c2o1)CCCN4CCC3 | ? | 4% | 50µM* | -3% | -40% | 0%
Cc1ccc(NC(=O)COc2ccccc2C#N)cc1S(=O)(=O)N1CCCCCC1 | ? | 8.3µM* | 1% | -11% | -32% | 1%
COc1cc(Br)ccc1C1C(C(=O)Nc2ccc(C)cc2C)=C(C)Nc2nnnn21 (stereo not drawn) | · | · | 4% | -1% | · | ·
O=C(CNC(=O)c1ccc(Br)o1)Nc1ccc(N2CCCCCC2)cc1 | 39% | 10µM* | -15% | -10% | -11% | 2%
CCc1ccc(CN2C(=O)c3ccccc3C2C(=O)NCCc2ccc(OC)c(OC)c2)cc1 (stereo not drawn) | · | · | 1% | -4% | · | ·
CCOC(=O)C1=C(O)CSC1=Nc1ccccc1 | 31% | 14% | 0% | -13% | -19% | 4%
CCN(CC)CCn1c(NC(=O)c2ccc(Cl)cc2)nc2ccccc21 | · | 3.7µM* | 3% | -1% | -19% | -10%
CCOc1ccc(N2CC(NC(=O)/C=C\c3ccc4c(c3)OCO4)CC2=O)cc1 (stereo not drawn) | · | · | 2% | 2% | · | ·
CCn1cc(C(=O)NCCc2ccc(OC)c(OC)c2)c(=O)c2cc(S(=O)(=O)N3CCOCC3)ccc21 | 10µM* | ? | 1% | 4% | 209% | 12%
Cc1nc(NC(=O)c2ccccc2)sc1-c1csc(Nc2ccc(Cl)cc2)n1 | ? | 10µM* | 0% | ? | 31% | -9%
Cc1[nH]c2ccc(C(=O)NCCCN3CCOCC3)cc2c1C | 13% | ? | 2% | 0% | -3% | ?
CCC(C)(C)n1nnnc1C(c1ccc(C)cc1)N1CCN(Cc2ccc3c(c2)OCO3)CC1 (stereo not drawn) | 15µM* | ? | 2% | 1% | -4% | 9%
O=C1CC(Sc2nnc(-c3ccccc3)o2)C(=O)N1c1ccccc1 (stereo not drawn) | 60% | · | 3.5µM* | -4% | -20% | -15%
COC(=O)c1ccc2c(=O)[nH]c(CN3c4ccccc4CC3C)nc2c1 (stereo not drawn) | ? | 3.3µM* | 7.1µM* | -4% | -13% | 4%
Cc1ccccc1-c1nnc(SCC(=O)N(C)C2CCS(=O)(=O)C2)n1C (stereo not drawn) | · | · | · | · | -16% | 5%
O=C(N/N=C/c1c[nH]c2ccccc12)c1ccc(Br)cc1 | 20% | ? | -4% | -11% | 20µM* | -8%
Cc1ccc(-n2c(SCC(=O)N3CC(=O)Nc4ccccc43)nc3ccccc3c2=O)cc1C | 10µM* | 8.3µM* | -2% | -3% | 3% | 28%
SMILES | Pf growth 48h | Pf growth 96h | Sm TGR block | AmpC inh detg | AmpC no deterg | SARS PLpro yeast
CCC1(C)Cc2ccccc2-c2nc3n(c(=O)c21)CCCCC3 (stereo not drawn) | -5% | 23% | -3% | -14% | 67% | -10%
COc1ccc(C)cc1NC(=O)CSc1nnc(-c2ccc(C)cc2)o1 | · | -8% | 6% | -11% | 16% | -5%
COc1ccc(OC)c(C2c3c(-c4ccc(Br)cc4)n[nH]c3C(=O)N2c2ccc(Cl)cc2)c1 (stereo not drawn) | · | · | 8% | -2% | · | ·
Cc1cccc(NS(=O)(=O)c2cccc(C(=O)N3CCN(C/C=C/c4ccccc4)CC3)c2)c1 | 12µM* | 10µM* | -5% | 5% | 144% | 3%
COc1ccc(S(=O)(=O)N2N=C(c3ccc(NS(C)(=O)=O)cc3)CC2c2ccco2)cc1 (stereo not drawn) | -22% | -10% | 14µM* | 1% | -15% | 1%
CCOC(=O)c1ccc(COC(=O)c2ccc3c(c2)-c2ccccc2C3=O)cc1 | 51% | 79% | 8% | 1% | -11% | ?
CCOC(=O)C1CCCN(Cc2c(C(=O)N3CCOCC3)nc3ccccn23)C1 (stereo not drawn) | 61% | 9.3µM* | -30% | -5% | 1% | -1%
Cc1ccc(C)c(N2CCN(S(=O)(=O)c3cc4c(cc3Cl)NC(=O)CO4)CC2)c1 | -2% | ? | -19% | -5% | -15% | 4%
O=C1CC(c2ccc(Cl)cc2)CC(O)=C1C=NCc1ccc(Cl)c(Cl)c1 (stereo not drawn) | 17% | · | -1% | -1% | -11% | -6%
O=C(CCCn1c(=S)[nH]c2ccccc2c1=O)NC1CCCC1 | 0% | 0.52µM* | 9% | ? | -27% | -2%
O=C(N/N=C/c1ccncc1)C1CC1(c1ccccc1)c1ccccc1 (stereo not drawn) | ? | 5.2µM* | 10% | -4% | 1% | 0%
CC1C/C(=N\NC(=S)NCc2ccccc2)CC(C)(C)C1 (stereo not drawn) | · | 4.1µM* | -1% | 3% | 2% | -34%
Cc1c(C(=O)Nc2ccc3c(c2)OCO3)sc2nc(-c3ccccc3)cn12 | 13µM* | ? | 1% | ? | -24% | 6%
Cc1cccc(C)c1NC(=O)CCC(=O)N1Cc2ccccc2Oc2ncccc21 | · | · | -2% | 25% | · | ·
COc1ccc(N2Cc3ccccc3C2=O)cc1 | -20% | 2.9µM* | 3% | -5% | -19% | -12%
O=S(=O)(NCc1csc(-c2cccnc2)n1)c1cccs1 | 2% | ? | -12% | ? | -5% | -6%
COc1ccc(N(C(=O)/C=C\C(=O)Nc2ccc(Cl)cc2)C(C(=O)NCc2ccco2)c2ccc(C)cc2)cc1 (stereo not drawn) | · | · | 7.9µM* | -5% | · | ·
Cn1c(SCC(=O)c2ccccc2)nnc1C1COc2ccccc2O1 (stereo not drawn) | 16% | -5% | 1% | -11% | 103% | 0%

Screening results deposited in PubChem by National Center for Advancing Translational Sciences (NCATS).
